This is an account of results in PubChem BioAssay (EPA / NIEHS).

The target of experiment [1] is Myc proto-oncogene protein (Homo sapiens) (UniProt P01106). The experiment can be described thus: ATG_Myc_CIS: Attagene CIS-FACTORIAL HepG2 Assay for human Myelocytomatosis (Myc) Proto-Oncogene Transcription Factor (AID 2282990). The settings on record: HepG2, Attagene cis-reporter transcription factor activity; actives raise or lower the signal. In a few lines:
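Read-out: fluorescent reporter mRNA fragments resolved by capillary electrophoresis after RT-PCR. Human HepG2 liver cells carried transfected cis-element reporter units and were dosed for 24 h. Gain or loss of signal fitted relative to DMSO baseline.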

The nature of experiment [2]: ATG_NRF2_ARE_CIS: Attagene CIS-FACTORIAL HepG2 Assay for human Nuclear Factor Erythroid 2 Related Factor 2 (NFR2) response to Antioxidant Response Elements (ARE) (AID 2282992). The settings on record: HepG2 Attagene ARE/NRF2 reporter, transcription factor activity; actives raise or lower the signal. In short, it runs like this: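 Endogenous transcription factor activity in human liver HepG2 cells is tracked via a cis-element-driven reporter within a multiplexed set. mRNA induction is read by RT-PCR and capillary electrophoresis after 24 h, with DMSO as baseline.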

A short description of experiment [3]: ATG_Oct_MLP_CIS: Attagene CIS-FACTORIAL HepG2 Assay for human Octamer-Binding Transcription Factor (Oct) (AID 2282993). The settings on record: HepG2 Attagene cis-factorial Oct reporter, mRNA; actives raise or lower the signal. In short, it runs like this:
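Cells of the HepG2 line express promoter-controlled reporter sequences whose mRNA levels, after 24 h treatment, are measured by RT-PCR and capillary electrophoresis. Increases and decreases are scored relative to DMSO.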

A short description of experiment [4]: BSK_3C_TissueFactor: BioMAP Diversity Plus: 3C Assay for Tissue Factor Biomarker Activity (AID 2282997). As to conditions: BioMAP 3C HUVEC, tissue factor biomarker readout; actives raise or lower the signal. In a few lines: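 Tissue factor on primary human umbilical vein endothelium was read by ELISA 24 h after dosing, gain or loss relative to DMSO. Cytotoxicity ran alongside via SRB (0.1%, TCA-fixed, 560 nm).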

Experiment [5] is described as follows: BSK_3C_uPAR: BioMAP Diversity Plus: 3C Assay for Urokinase-type plasminogen activator receptor (uPAR) Biomarker Activity (AID 2282998). As to conditions: BioMAP 3C HUVEC, uPAR biomarker ELISA; actives raise or lower the signal. In short, it runs like this: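 Endothelial primary cells of human umbilical vein origin received test chemical; 24 h later uPAR was assayed by ELISA. Fitting was bidirectional, DMSO as negative control.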
(ELISA stands for enzyme-linked immunosorbent assay.)

Experiment [6] is described as follows: BSK_3C_VCAM1: BioMAP Diversity Plus: 3C Assay for Vascular cell adhesion molecule 1 (VCAM1) Biomarker Activity (AID 2282999). The settings on record: BioMAP 3C HUVEC, VCAM1 ELISA, cytokine-stimulated; actives raise or lower the signal. In short, it runs like this: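 HUVEC primary cells, 24 h compound exposure; VCAM-1 by ELISA; gain/loss of signal fitted bidirectionally vs DMSO baseline.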

The nature of experiment [7]: BSK_4H_Eotaxin3: BioMAP Diversity Plus: 4H Assay for Eotaxin 3 Biomarker Activity (AID 2283000).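 Also: CCL26 protein level quantified by ELISA in parallel with SRB cytotoxicity check.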 As to conditions: primary human endothelial cells (HUVEC); actives raise or lower the signal. In a few lines:
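Human umbilical vein endothelial cells (BSK_4H system) dosed with test chemical; Eotaxin-3 (CCL26) measured by ELISA 24 h after dosing. Bidirectional curve fitting relative to DMSO negative control as baseline.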

Experiment [8] has as its target human Peroxisome Proliferator-activated Receptor alpha (PPARa), PPARA (gene 5465) (UniProt Q07869). The experiment can be described thus: ATG_PPARa_TRANS: Attagene TRANS-FACTORIAL HepG2 Assay for human Peroxisome Proliferator-activated Receptor alpha (PPARa) (AID 2283001; active = hit-call score of the fitted dose curve at least 0.9, where 1 is the maximum). In a few lines: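 Transient HepG2 transfection, GAL4-UAS reporters, NR-Gal4 chimeras; 24 h compound exposure. Readout: reporter transcripts by RT-PCR, 6-FAM primer extension, HpaI digest, capillary electrophoresis. Positive direction vs DMSO baseline.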

Read-out in experiment [9]: Intercellular Adhesion Molecule 1 (ICAM1), ICAM1 (gene 3383)
The experiment can be described thus: BSK_3C_ICAM1: BioMAP Diversity Plus: 3C Assay for Intercellular Adhesion Molecule 1 (ICAM1) Biomarker Activity (AID 2283003). As to conditions: primary human endothelial cells (HUVEC); actives raise or lower the signal. In short, it runs like this:
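Using DMSO as baseline, bidirectional curve fitting was applied to ICAM-1 ELISA signals from HUVEC in the 3C system, measured 24 h after compound addition.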

Experiment [10] can be described thus: BSK_3C_Proliferation: Cell Proliferation Assessment in the BioMAP Diversity Plus: 3C Assay (AID 2283006).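 As to AC50: potency may reflect either rise or fall in cell number versus DMSO.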 The settings on record: primary human endothelial cells (HUVEC). In short, it runs like this: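 Measured here: sulforhodamine B (0.1%) staining of TCA-fixed sub-confluent umbilical vein endothelial cultures 48 h post-dosing, absorbance 560 nm. DMSO served as negative control and baseline; both signal gain and loss were modelled.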

For experiment [11], the target named is Peroxisome proliferator-activated receptor gamma (Homo sapiens) (UniProt P37231). In words: ATG_PPARg_TRANS: Attagene TRANS-FACTORIAL HepG2 Assay for human Peroxisome Proliferator-activated Receptor-gamma (PPARg) (AID 2283007; active = hit-call score of the fitted dose curve at least 0.9, where 1 is the maximum). In a few lines: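 Read-out: reporter mRNA induction, detected by fluorescence after RT-PCR and capillary electrophoresis. Transiently transfected human HepG2 liver cells carrying a chimeric NR-Gal4 construct were dosed for 24 h; activity was fitted upward relative to DMSO.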

Experiment [12] has as its target Nuclear receptor subfamily 1 group I member 2 (Homo sapiens) (UniProt O75469). In words: ATG_PXR_TRANS: Attagene TRANS-FACTORIAL HepG2 Assay for human Pregnane X Receptor (PXR) (AID 2283008; active = hit-call score of the fitted dose curve at least 0.9, where 1 is the maximum). In short, it runs like this: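 HepG2 transfected (FuGene 6) with GAL4-UAS reporter units + PXR-Gal4 chimera; dosed 24 h. Total RNA → oligo(dT) RT → PCR → 6-FAM primer extension → HpaI cut → CE. Gain-of-signal vs DMSO.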

In experiment [13] the target is human RAR-related Orphan Receptor beta (RORb), RORB (gene 6096) (UniProt Q92753). The experiment can be described thus: ATG_RORb_TRANS: Attagene TRANS-FACTORIAL HepG2 Assay for human RAR-related Orphan Receptor beta (RORb) (AID 2283010; active = hit-call score of the fitted dose curve at least 0.9, where 1 is the maximum). In short, it runs like this:
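Multiplexed transcription-factor reporter assay: HepG2 cells transiently carrying NR-Gal4/GAL4-UAS constructs, 24 h treatment, mRNA quantified by RT-PCR plus capillary electrophoresis fluorescence; activity scored as induction over DMSO.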

Experiment [14] has as its target human RAR-related Orphan Receptor gamma (RORg), RORC (gene 6097) (UniProt P51449). In words: ATG_RORg_TRANS: Attagene TRANS-FACTORIAL HepG2 Assay for human RAR-related Orphan Receptor gamma (RORg) (AID 2283011; active = hit-call score of the fitted dose curve at least 0.9, where 1 is the maximum). In short, it runs like this: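 Reporter transcripts from a transfected RORg-GAL4 chimera in HepG2 cells were quantified 24 h after dosing by RT-PCR, 6-FAM labelling, HpaI digestion and capillary electrophoresis; increases over DMSO baseline were fitted.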

Experiment [15] deals with human Retinoic Acid Receptor beta (RARb), RARB (gene 5915) (UniProt P10826). The experiment can be described thus: ATG_RARb_TRANS: Attagene TRANS-FACTORIAL HepG2 Assay for human Retinoic Acid Receptor beta (AID 2283004; active = hit-call score of the fitted dose curve at least 0.9, where 1 is the maximum). In short, it runs like this: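 Induction of reporter mRNA from a chimeric RARb-Gal4 construct was measured by RT-PCR, FAM labelling, HpaI digestion and capillary electrophoresis. Measurements followed 24 h compound treatment of transiently transfected human HepG2 liver cells, with DMSO as baseline.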

The target of experiment [16] is human Retinoic Acid Receptor gamma (RARg), RARG (gene 5916) (UniProt P13631). In words: ATG_RARg_TRANS: Attagene TRANS-FACTORIAL HepG2 Assay for human Retinoic Acid Receptor gamma (RARg) (AID 2283009; active = hit-call score of the fitted dose curve at least 0.9, where 1 is the maximum). In short, it runs like this:
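Gain-of-signal relative to DMSO is reported from fluorescent capillary electrophoresis of RT-PCR reporter products. These came from HepG2 cells expressing transfected RARg-GAL4 chimeras with UAS reporters, harvested 24 h after dosing.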

For experiment [17], the target named is human Peroxisome Proliferator-activated Receptor delta (PPARd), PPARD (gene 5467) (UniProt Q03181). The experiment can be described thus: ATG_PPARd_TRANS: Attagene TRANS-FACTORIAL HepG2 Assay for human Peroxisome Proliferator-activated Receptor delta (PPARd) (AID 2283002; active = hit-call score of the fitted dose curve at least 0.9, where 1 is the maximum). In short, it runs like this:
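Read-out: reporter mRNA induction, quantified by fluorescent RT-PCR products resolved by capillary electrophoresis. Human HepG2 liver cells carried transiently transfected Gal4-UAS reporter constructs with chimeric NR-Gal4 fusions. Cells were dosed for 24 h; DMSO served as baseline.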

Usually AC50 stands for the midpoint of the concentration-response curve, whichever way the signal moves.

Records with an inconclusive call do not appear. The source made the active and inactive calls. The calls were made as follows, unless noted: active = hit-call score of the fitted dose curve at least 0.9, where 1 is the maximum; inactive = score below 0.9.

Sequence of Peroxisome proliferator-activated receptor gamma (Homo sapiens) (P37231 whole entry, looked up, the tested form may be a part): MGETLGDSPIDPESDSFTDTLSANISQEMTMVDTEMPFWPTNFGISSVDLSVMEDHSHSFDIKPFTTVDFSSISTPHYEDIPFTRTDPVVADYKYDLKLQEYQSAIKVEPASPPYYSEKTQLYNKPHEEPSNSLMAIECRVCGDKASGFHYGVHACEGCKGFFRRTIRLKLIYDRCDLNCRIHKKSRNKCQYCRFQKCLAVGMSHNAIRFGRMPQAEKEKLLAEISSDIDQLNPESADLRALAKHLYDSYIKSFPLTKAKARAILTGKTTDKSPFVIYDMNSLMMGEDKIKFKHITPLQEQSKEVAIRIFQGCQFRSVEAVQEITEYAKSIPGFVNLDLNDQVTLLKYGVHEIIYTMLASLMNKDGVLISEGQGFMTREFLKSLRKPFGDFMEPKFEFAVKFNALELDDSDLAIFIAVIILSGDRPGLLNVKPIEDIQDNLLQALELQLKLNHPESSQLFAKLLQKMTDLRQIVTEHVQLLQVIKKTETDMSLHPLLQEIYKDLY
Sequence of human Peroxisome Proliferator-activated Receptor alpha (PPARa), PPARA (gene 5465) (Q07869 whole entry, looked up, the tested form may be a part): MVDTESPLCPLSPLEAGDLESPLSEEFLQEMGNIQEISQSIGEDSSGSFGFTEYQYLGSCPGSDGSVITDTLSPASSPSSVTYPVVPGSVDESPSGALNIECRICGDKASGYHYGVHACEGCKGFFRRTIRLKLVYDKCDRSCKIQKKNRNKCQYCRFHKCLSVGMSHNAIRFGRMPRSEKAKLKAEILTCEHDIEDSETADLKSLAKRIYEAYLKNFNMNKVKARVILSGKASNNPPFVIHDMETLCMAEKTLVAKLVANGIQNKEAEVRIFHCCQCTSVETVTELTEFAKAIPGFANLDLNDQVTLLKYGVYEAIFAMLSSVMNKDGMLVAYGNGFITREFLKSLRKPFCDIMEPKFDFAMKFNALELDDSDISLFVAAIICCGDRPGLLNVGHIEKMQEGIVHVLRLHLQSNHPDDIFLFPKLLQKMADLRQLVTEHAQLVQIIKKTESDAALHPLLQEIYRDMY
Sequence of human RAR-related Orphan Receptor beta (RORb), RORB (gene 6096) (Q92753 whole entry, looked up, the tested form may be a part): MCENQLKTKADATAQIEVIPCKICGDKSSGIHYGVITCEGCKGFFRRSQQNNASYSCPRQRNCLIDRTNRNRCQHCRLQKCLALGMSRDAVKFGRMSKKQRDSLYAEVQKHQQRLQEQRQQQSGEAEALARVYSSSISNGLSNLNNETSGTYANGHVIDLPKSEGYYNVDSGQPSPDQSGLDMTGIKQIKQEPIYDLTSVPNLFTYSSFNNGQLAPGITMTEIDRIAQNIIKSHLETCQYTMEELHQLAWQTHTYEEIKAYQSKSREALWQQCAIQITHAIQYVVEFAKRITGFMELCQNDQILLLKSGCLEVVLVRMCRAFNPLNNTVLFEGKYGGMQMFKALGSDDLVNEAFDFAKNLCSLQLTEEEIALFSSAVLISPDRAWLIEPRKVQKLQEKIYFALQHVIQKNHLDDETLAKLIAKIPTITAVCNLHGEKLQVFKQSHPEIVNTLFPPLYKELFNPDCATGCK
Sequence of human RAR-related Orphan Receptor gamma (RORg), RORC (gene 6097) (P51449 whole entry, looked up, the tested form may be a part): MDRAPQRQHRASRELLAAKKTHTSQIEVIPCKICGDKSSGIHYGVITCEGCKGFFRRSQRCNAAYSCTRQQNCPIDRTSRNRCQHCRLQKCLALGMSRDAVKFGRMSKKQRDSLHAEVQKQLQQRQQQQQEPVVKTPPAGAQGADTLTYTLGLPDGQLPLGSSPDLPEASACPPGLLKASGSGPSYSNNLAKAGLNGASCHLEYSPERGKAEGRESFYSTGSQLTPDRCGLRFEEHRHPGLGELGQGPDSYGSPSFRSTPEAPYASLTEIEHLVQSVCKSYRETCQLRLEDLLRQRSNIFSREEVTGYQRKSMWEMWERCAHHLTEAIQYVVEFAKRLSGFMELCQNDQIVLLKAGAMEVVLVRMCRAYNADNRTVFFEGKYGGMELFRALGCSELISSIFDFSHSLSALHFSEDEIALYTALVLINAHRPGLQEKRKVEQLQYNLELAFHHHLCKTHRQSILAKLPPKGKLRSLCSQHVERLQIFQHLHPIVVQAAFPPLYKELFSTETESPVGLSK
Sequence of Myc proto-oncogene protein (Homo sapiens) (P01106 whole entry, looked up, the tested form may be a part): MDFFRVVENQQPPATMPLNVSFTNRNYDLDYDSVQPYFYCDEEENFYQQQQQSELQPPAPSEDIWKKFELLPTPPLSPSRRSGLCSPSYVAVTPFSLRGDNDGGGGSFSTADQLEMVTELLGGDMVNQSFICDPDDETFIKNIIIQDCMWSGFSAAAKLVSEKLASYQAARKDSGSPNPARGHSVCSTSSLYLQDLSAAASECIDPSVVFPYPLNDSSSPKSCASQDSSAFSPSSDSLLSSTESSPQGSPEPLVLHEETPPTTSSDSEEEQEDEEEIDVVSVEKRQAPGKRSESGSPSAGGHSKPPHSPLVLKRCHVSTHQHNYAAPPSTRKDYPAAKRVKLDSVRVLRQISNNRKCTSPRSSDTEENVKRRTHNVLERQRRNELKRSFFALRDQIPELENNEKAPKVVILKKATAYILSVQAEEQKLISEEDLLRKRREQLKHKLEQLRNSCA
Sequence of Nuclear receptor subfamily 1 group I member 2 (Homo sapiens) (O75469 whole entry, looked up, the tested form may be a part): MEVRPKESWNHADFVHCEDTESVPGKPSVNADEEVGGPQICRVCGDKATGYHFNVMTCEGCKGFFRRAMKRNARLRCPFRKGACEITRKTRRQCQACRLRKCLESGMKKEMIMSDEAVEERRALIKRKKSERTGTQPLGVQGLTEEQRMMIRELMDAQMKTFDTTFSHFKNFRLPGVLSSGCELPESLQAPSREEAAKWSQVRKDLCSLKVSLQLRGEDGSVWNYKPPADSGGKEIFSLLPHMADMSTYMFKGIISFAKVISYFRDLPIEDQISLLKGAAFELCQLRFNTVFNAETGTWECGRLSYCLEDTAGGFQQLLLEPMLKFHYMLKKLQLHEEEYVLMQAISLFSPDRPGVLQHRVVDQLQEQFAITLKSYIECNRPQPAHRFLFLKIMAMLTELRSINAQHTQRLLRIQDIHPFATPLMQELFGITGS
Sequence of human Peroxisome Proliferator-activated Receptor delta (PPARd), PPARD (gene 5467) (Q03181 whole entry, looked up, the tested form may be a part): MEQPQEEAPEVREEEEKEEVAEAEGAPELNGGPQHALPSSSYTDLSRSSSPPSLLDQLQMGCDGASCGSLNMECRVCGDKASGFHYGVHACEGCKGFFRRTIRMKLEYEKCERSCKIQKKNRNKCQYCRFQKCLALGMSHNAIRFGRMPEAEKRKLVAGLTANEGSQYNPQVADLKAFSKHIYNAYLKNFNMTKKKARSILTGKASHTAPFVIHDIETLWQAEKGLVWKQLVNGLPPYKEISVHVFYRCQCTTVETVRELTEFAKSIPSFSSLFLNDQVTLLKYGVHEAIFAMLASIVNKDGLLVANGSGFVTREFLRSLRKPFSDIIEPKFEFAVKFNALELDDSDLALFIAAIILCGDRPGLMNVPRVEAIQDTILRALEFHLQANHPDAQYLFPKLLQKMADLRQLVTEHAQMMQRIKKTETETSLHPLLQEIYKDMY
Sequence of human Retinoic Acid Receptor beta (RARb), RARB (gene 5915) (P10826 whole entry, looked up, the tested form may be a part): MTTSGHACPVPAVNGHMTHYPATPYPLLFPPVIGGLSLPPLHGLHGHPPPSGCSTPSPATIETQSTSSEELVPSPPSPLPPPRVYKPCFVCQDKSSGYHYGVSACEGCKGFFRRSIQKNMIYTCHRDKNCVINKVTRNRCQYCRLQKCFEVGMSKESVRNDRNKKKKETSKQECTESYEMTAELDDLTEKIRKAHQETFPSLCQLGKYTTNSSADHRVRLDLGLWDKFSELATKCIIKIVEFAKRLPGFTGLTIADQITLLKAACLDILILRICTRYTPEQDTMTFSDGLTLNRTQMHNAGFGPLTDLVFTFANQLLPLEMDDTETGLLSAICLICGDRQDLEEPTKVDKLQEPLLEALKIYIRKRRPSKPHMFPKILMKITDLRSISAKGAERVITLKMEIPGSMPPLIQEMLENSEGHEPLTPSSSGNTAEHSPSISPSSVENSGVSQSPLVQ
Sequence of human Retinoic Acid Receptor gamma (RARg), RARG (gene 5916) (P13631 whole entry, looked up, the tested form may be a part): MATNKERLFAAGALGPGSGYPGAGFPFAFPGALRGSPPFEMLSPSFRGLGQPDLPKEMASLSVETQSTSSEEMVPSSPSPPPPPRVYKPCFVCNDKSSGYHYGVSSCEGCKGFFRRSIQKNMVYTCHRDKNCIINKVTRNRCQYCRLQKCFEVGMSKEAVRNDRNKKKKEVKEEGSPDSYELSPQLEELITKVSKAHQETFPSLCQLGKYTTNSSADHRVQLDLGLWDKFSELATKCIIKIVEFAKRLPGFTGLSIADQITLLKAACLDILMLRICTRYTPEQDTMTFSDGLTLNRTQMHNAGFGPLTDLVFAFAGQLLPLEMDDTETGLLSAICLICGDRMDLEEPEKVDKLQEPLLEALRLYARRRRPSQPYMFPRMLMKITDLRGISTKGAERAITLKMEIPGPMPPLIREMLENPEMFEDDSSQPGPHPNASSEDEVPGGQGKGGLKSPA

Turning to `O=Cc1ccccc1C=O`, the result in experiment [1], in experiment [2], in experiment [3], in experiment [4], in experiment [5] and in experiment [6] was inactive. Moreover, the outcome in [7], in experiment [8], in [9], in experiment [10], in experiment [11] and in experiment [12] was inactive. For the same molecule, in experiment [13], the call was inactive.
Regarding `COc1ccc(C(=O)Nc2nc3ccccc3c(NCc3ccccc3)c2C#N)cc1`, the outcome in [1], in [4], in experiment [5], in experiment [6], in experiment [7] and in experiment [8] was inactive. In addition, the outcome in [9], in [13] and in [14] was inactive. Moreover, the AC50 in experiment [2] was 0.952 µM (active); in experiment [3] it was 7.37 µM (active); in [10], 9.43 µM (active); in experiment [11], 1.45 µM (active); in experiment [12], 0.585 µM (active).
Turning to `CC(C)(O)c1ccc(CNC(=O)c2cccnc2Oc2ccc(F)cc2)cc1`, the result in experiment [1], in [3], in experiment [4], in [5], in [6] and in [7] was inactive. Moreover, the result in [8], in experiment [9], in experiment [15], in [10] and in [16] was inactive. Moreover, the values for the AC50 in experiment [2] and in experiment [12] were 40.7 µM (active) and 2.33 µM (active), respectively.
As for `CC(N)=O`, the molecule was called inactive in experiment [1], in experiment [2], in experiment [3], in experiment [4], in [5] and in experiment [6]. The result in experiment [7], in [8], in experiment [9], in [10], in experiment [11] and in experiment [14] was inactive.
`CCc1nc(N)nc(N)c1-c1ccc(Cl)cc1`: the results for the AC50 in [1], in [2] and in experiment [3] were 166 µM (active), 2.15 µM (active) and 138 µM (active), respectively. Besides, the outcome in experiment [4], in experiment [5], in [6], in [7], in experiment [8] and in experiment [9] was inactive. Also, the result in [10], in experiment [11] and in experiment [12] was inactive.
Regarding `CCc1cc(C2=C(C(=O)O)N(c3ccccc3C(F)(F)F)S(=O)(=O)c3ccccc32)cc2c1OCO2`, the call in [1], in experiment [4], in [6], in [7], in experiment [17] and in [9] was inactive. In experiment [14], the call was inactive. Further, the AC50 in experiment [2] was 66.8 µM (active); in experiment [3] it was 61 µM (active); in experiment [5] it was 33.7 µM (active); in experiment [10] it was 16.6 µM (active); in [12], 1.42 µM (active).
Consider `C/C=C/C=C/C(=O)O`, for which the molecule was called inactive in experiment [1], in [2], in [3], in experiment [4], in experiment [5] and in experiment [6]. Further, the result in experiment [7], in experiment [9], in [10], in experiment [11], in experiment [12] and in [13] was inactive. The result in experiment [14] was inactive.
